# Source: the OligoGym collection
# Key:
# Test in all cases: pooled miR-30 sensor sort-seq; sequence = guide strand
# Details in all cases: shRNA
# SLC16A5 = target: SLC16A5
# SLC17A2 = target: SLC17A2
# SLC17A8 = target: SLC17A8
# SLC13A5 = target: SLC13A5
# SLC20A1 = target: SLC20A1
# SLC22A7 = target: SLC22A7
# SLC22A1 = target: SLC22A1
# SLC22A17 = target: SLC22A17
# SLC23A2 = target: SLC23A2
# SLC25A25 = target: SLC25A25
# SLC25A18 = target: SLC25A18
# SLC22A8 = target: SLC22A8
# Note: reference of the scale not given here.
sequence,measurement,setting,value
TTGCTTCCCAGGACCGTCTTTG,sensor-assay potency score (higher = more potent),SLC16A5,-0.623
TTGGCCTGCAGTACCGCCTTTG,sensor-assay potency score (higher = more potent),SLC16A5,-1.15
TAAACTGACCTGTCCATGCCAT,sensor-assay potency score (higher = more potent),SLC17A2,-0.0582
TTCAGTGAAGAAGATGCCGATA,sensor-assay potency score (higher = more potent),SLC16A5,-0.558
ATGAACAGAAATCTGGACCTTT,sensor-assay potency score (higher = more potent),SLC17A2,0.387
TTACTTAGACTAACCACGTTGG,sensor-assay potency score (higher = more potent),SLC17A8,-0.0532
TTTCATTGTAGTATTTCTCTGT,sensor-assay potency score (higher = more potent),SLC17A8,0.732
TTTCTTGCTCTCTAGCCCGCAG,sensor-assay potency score (higher = more potent),SLC13A5,-0.697
TTTCGCACAGTGATCAATCTGA,sensor-assay potency score (higher = more potent),SLC17A2,0.624
TAAGACATCTTCTTTTTGGGAC,sensor-assay potency score (higher = more potent),SLC17A8,0.433
TACGGTGCTATTGTTGACCATT,sensor-assay potency score (higher = more potent),SLC17A8,-0.977
ATTAGATAGACCTTGCTGCTGA,sensor-assay potency score (higher = more potent),SLC17A2,0.973
TTTTCCATCAACATATACGGTG,sensor-assay potency score (higher = more potent),SLC17A8,-0.405
TCATAAATCACTGTGAACCATA,sensor-assay potency score (higher = more potent),SLC17A2,-0.911
TTGCTGTCAGGAAACAACTCGT,sensor-assay potency score (higher = more potent),SLC13A5,-0.663
TATGTTAGGATGATGGTGCATA,sensor-assay potency score (higher = more potent),SLC17A2,-0.486
TTGCTGGCCTGGAACTCCCATT,sensor-assay potency score (higher = more potent),SLC16A5,-1.48
TCTGATGTTAACATGGAGCAGA,sensor-assay potency score (higher = more potent),SLC17A2,-0.539
TTCTGCAGGGCGTAGAAGCTGC,sensor-assay potency score (higher = more potent),SLC16A5,-0.98
TTGACTGAACTGGACAAGGTTC,sensor-assay potency score (higher = more potent),SLC20A1,-0.668
TACTGGACACACACCTGCCTGG,sensor-assay potency score (higher = more potent),SLC13A5,-0.809
ATGTACACGCAGTAGCCTGTGT,sensor-assay potency score (higher = more potent),SLC16A5,-0.541
TTTACTTAGACTAACCACGTTG,sensor-assay potency score (higher = more potent),SLC17A8,-0.016
TTTATTTACAGAATCCTCCCCA,sensor-assay potency score (higher = more potent),SLC22A7,0.685
TTCTGAGTGGTCGTACTCCCAG,sensor-assay potency score (higher = more potent),SLC22A7,-1.56
TTTTCTGTCACCTAGACCCATC,sensor-assay potency score (higher = more potent),SLC20A1,-0.857
TATAGTTCAGCTCCTCCGCAGG,sensor-assay potency score (higher = more potent),SLC22A1,-0.994
ATGATTATGATGTTTAACCAGT,sensor-assay potency score (higher = more potent),SLC22A1,-1.09
TGAAACAGAATGATAGAGCAAG,sensor-assay potency score (higher = more potent),SLC22A17,-0.0667
TTCACTATCAGCCACCGTGCGG,sensor-assay potency score (higher = more potent),SLC22A17,-0.928
TCTGAGTGGTCGTACTCCCAGC,sensor-assay potency score (higher = more potent),SLC22A7,-1.03
TGCTCCAGGATCACCTGCCAGC,sensor-assay potency score (higher = more potent),SLC22A17,-1.29
TACATGATCGCCACCGTTCTTC,sensor-assay potency score (higher = more potent),SLC22A1,-0.241
TAACCCAGGAACAGGTAGCCGG,sensor-assay potency score (higher = more potent),SLC22A17,-1.09
TACAACTCTGAAGTGAACAGGT,sensor-assay potency score (higher = more potent),SLC22A7,0.517
TAACAGTCAATAAACTGCTTGC,sensor-assay potency score (higher = more potent),SLC20A1,0.0584
TATCTTTATTGCTTCAGTGTTT,sensor-assay potency score (higher = more potent),SLC22A1,-0.476
TTTGTGATAACAGCCACCGAGG,sensor-assay potency score (higher = more potent),SLC22A1,-0.671
TAATAGGAGAAGTTCACTCCGA,sensor-assay potency score (higher = more potent),SLC22A7,0.0839
TTCTGCAGAGGATAACTCCATC,sensor-assay potency score (higher = more potent),SLC22A1,-0.998
TTCAATATCACCAACAGACAAC,sensor-assay potency score (higher = more potent),SLC20A1,-1
TCGGAGGACACTAGCAGTCTAG,sensor-assay potency score (higher = more potent),SLC22A7,-0.985
ATGGCAAACATTACATAGCTGA,sensor-assay potency score (higher = more potent),SLC22A7,-0.95
TCACTATCAGCCACCGTGCGGA,sensor-assay potency score (higher = more potent),SLC22A17,-0.275
TAGCTCTTTGTACAGGCCGGAA,sensor-assay potency score (higher = more potent),SLC20A1,-1.38
TCTGTCTGCGGGGTAACCCAGG,sensor-assay potency score (higher = more potent),SLC22A17,-1.27
TTCGGTGACATCCTCTTCGAGG,sensor-assay potency score (higher = more potent),SLC22A1,0.00261
TTTCGGTGACATCCTCTTCGAG,sensor-assay potency score (higher = more potent),SLC22A1,-1.03
TAGACACCCAGGTCAACACCGG,sensor-assay potency score (higher = more potent),SLC22A17,-0.269
TTTATTGCTTCAGTGTTTCTTT,sensor-assay potency score (higher = more potent),SLC22A1,0.132
TTATTTACAGAATCCTCCCCAA,sensor-assay potency score (higher = more potent),SLC22A7,-0.0957
TTCACGGTGCTATCTATGCTGG,sensor-assay potency score (higher = more potent),SLC20A1,-1.16
ATTATAGTCCCAATCCTTGAGG,sensor-assay potency score (higher = more potent),SLC22A17,-1.04
TAGGGTACAACTCTGAAGTGAA,sensor-assay potency score (higher = more potent),SLC22A7,0.4
TGATAGAGCACAGAGTCCGTGA,sensor-assay potency score (higher = more potent),SLC22A1,-0.157
TTCTCGTTCAATTTTTCTCTTC,sensor-assay potency score (higher = more potent),SLC20A1,-0.376
TATTGAAACAGAATGATAGAGC,sensor-assay potency score (higher = more potent),SLC22A17,-0.514
TAGGCAACTGCACTGCACCATT,sensor-assay potency score (higher = more potent),SLC20A1,-0.846
TCCGGCAGCAGCATAATGCTGA,sensor-assay potency score (higher = more potent),SLC22A17,-0.933
TGGTACATGATCGCCACCGTTC,sensor-assay potency score (higher = more potent),SLC22A1,-1.08
AAGGTCAGCAGCACAATCCCGC,sensor-assay potency score (higher = more potent),SLC22A17,-0.694
TAGAGTAGAAGCCATATTGGTG,sensor-assay potency score (higher = more potent),SLC20A1,-0.743
TTTTGTGATAACAGCCACCGAG,sensor-assay potency score (higher = more potent),SLC22A1,-0.543
TTCCGTAGTGTAGATCGCCATG,sensor-assay potency score (higher = more potent),SLC23A2,-1.38
TGAAGCTGTCCTCACACACTGG,sensor-assay potency score (higher = more potent),SLC22A7,-0.999
TTAAATGACAACTTCTAACGTC,sensor-assay potency score (higher = more potent),SLC25A25,0.538
TTCAACACTTGATCGATTCCTG,sensor-assay potency score (higher = more potent),SLC23A2,0.272
TCGAGTTTTCAGAACATCTAGA,sensor-assay potency score (higher = more potent),SLC25A18,-0.0433
AACTATAGTAGGCAAAACCGGT,sensor-assay potency score (higher = more potent),SLC22A8,-1.07
TAATACTAGGAATATTGTCAGC,sensor-assay potency score (higher = more potent),SLC23A2,-0.987
TTAAGGTTGGCAAACAGTGGGA,sensor-assay potency score (higher = more potent),SLC25A18,-0.285
TCTGTCACAATGGAGTCCTTGG,sensor-assay potency score (higher = more potent),SLC22A8,-1.04
TTTGTTGGAGTTGCACACCAAG,sensor-assay potency score (higher = more potent),SLC22A8,-1.22
TAAAATACAGAAACAACCCTTC,sensor-assay potency score (higher = more potent),SLC25A18,0.73
TTCGAGTTTTCAGAACATCTAG,sensor-assay potency score (higher = more potent),SLC25A18,-0.224
TTCCACATTCAAGATGACGGTG,sensor-assay potency score (higher = more potent),SLC22A8,-0.373
TTCTATTGTGACTACCTGTTAA,sensor-assay potency score (higher = more potent),SLC25A18,-0.81
TCAAACTAGGTGCTGACTCTGA,sensor-assay potency score (higher = more potent),SLC25A18,-0.384
TTGAGGTAGCACTACAACGCAG,sensor-assay potency score (higher = more potent),SLC25A18,-1.18
TAAATCATGTCTGATCGCTGGG,sensor-assay potency score (higher = more potent),SLC23A2,0.763
TATGGAACCTTAAACCACGGGG,sensor-assay potency score (higher = more potent),SLC23A2,-0.198
TTCTTGGATTTATAAATCGGGA,sensor-assay potency score (higher = more potent),SLC23A2,-1.08
TTGAAGACAGCCACCCGCCGGA,sensor-assay potency score (higher = more potent),SLC22A8,-0.0956
TTACATAGCTGACGGAGGCTGC,sensor-assay potency score (higher = more potent),SLC22A7,-0.245
TGAGGTAGCACTACAACGCAGA,sensor-assay potency score (higher = more potent),SLC25A18,-0.364
TTGGTCTCAAACTAGGTGCTGA,sensor-assay potency score (higher = more potent),SLC25A18,-0.0245
TTCACTTGTGTAGAGGAAGAGG,sensor-assay potency score (higher = more potent),SLC22A8,-0.683
TAATTCACTTGTGTAGAGGAAG,sensor-assay potency score (higher = more potent),SLC22A8,-0.618
TATGCCATCAAGAACACAGGAG,sensor-assay potency score (higher = more potent),SLC23A2,0.397
TTTCAGAACATCTAGAGGCGTC,sensor-assay potency score (higher = more potent),SLC25A18,0.0336
